# Assay outcomes from PubChem BioAssay.
# Rows were chosen to be rich in hits. Some 7.4% of all compounds tested hit in one or more screens of this group.
# SMN2 splice enh: increases expression of the SMN2 splice variant. Potency, µM (doses to about 46.1 µM), without a hit: at the highest dose activity change, positive = activation, most hits filed as activators. HEK293 SMN2-luciferase splicing reporter, luminescence, 30-36 h. 210,000 compounds, 2.8% hits; note: % of control where 0% means no effect; nearly all actives have a fitted effect of over 55% in size
#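 HEK293 cells carry an SMN2 […]–luciferase reporter in which exon 7 inclusion puts luciferase in frame. Cells were plated 10-12 h before compound addition, then incubated 30-36 h at 37C. ONE-Glo luminescence was read; sodium butyrate at 4.5 mM final served as control.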
# ELG1 genotox: inducers of genotoxicity in HEK293T ELG1-luciferase cells | HEK293T ELG1-luciferase reporter, luminescence, 16 h | Potency, µM (doses to about 46 µM), for the others: top-dose activity change, positive = activation, actives largely listed as activators | AID 504466 | 330,000 compounds, 1.3% hits; note: % of control where 0% means no effect; nearly all actives have a fitted effect of over 60% in size
#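 HEK293T cells expressing luciferase-tagged ELG1 were treated with compound or DMSO for 16 hr at 37°C. Luciferase activity was then read after 30 min with ONE-Glo at room temperature; rising signal flags genetic stress.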
# Rab9 promoter act: Rab9 promoter activation; Potency, µM (doses to about 9.22 µM), for the others: at the top dose activation, negative = inhibition, hits mostly activators; AID 485297; Huh7 Rab9 promoter-luciferase reporter, luminescence, 24 h; 320,000 compounds, 2.8% hits; note: % of control where 0% means no effect; nearly all actives have a fitted effect of over 60% in size
#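 Luminescence from Amplite-detected luciferase (10 minutes, ambient) reports Rab9 promoter activation. Before that, stable Rab9-luciferase Huh7 cells (1500/well, reduced-serum OP-MEM I plus 10% FBS) were exposed to compound for 24 hours at 37C.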
# Luc counter: Kinase-Glo luciferase inhibition (counter-screen); Q27757; Kinase-Glo luciferase, ATP luminescence, 8 min; Potency, µM (highest dose often 38.3 µM), without a hit: at the top dose activity change, negative = inhibition, hits mostly inhibitors; 200,000 compounds, 0.28% hits; note: % is set by controls: 0 for no effect and ±100 for the full control effect; nearly all actives have a fitted effect of over 60% in size
#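 Recombinant Kinase-Glo luciferase, 10 uM ATP (linear range), luciferin; imidazole pH 7.2 / KCl / MgCl2 / Tween / BSA buffer; 8 min RT; luminescence.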
# NPC1 promoter act: NPC1 promoter activation; Huh7 NPC1 promoter luciferase reporter, 24 h; Potency, µM (titrated, usually from 9.22 µM), for inactives: top-dose activation, most hits filed as activators; 320,000 compounds, 2.4% hits; note: % of control where 0% means no effect; nearly all actives have a fitted effect of over 60% in size
#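 Quantitative HTS used a cell-based reporter: Huh7 cells stably bearing the NPC1 promoter upstream of luciferase were treated with compounds for 24 h, and promoter activation was read as luminescence.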
# FLuc modulator: firefly luciferase modulation, counter-screen for miR-21 project | purified FLuc, Km substrates, luminescence inhibition | Potency, µM (titrated, usually from 57.5 µM), for the others: at the top dose activity change, negative = inhibition, actives largely listed as inhibitors | 360,000 compounds, 6.9% hits | AID 588342;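 note: plate controls were vehicle for no effect and reference inhibitor for full effect; nearly all actives have a fitted effect of over 55% in size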
# Target sequence (P08659 whole entry, looked up): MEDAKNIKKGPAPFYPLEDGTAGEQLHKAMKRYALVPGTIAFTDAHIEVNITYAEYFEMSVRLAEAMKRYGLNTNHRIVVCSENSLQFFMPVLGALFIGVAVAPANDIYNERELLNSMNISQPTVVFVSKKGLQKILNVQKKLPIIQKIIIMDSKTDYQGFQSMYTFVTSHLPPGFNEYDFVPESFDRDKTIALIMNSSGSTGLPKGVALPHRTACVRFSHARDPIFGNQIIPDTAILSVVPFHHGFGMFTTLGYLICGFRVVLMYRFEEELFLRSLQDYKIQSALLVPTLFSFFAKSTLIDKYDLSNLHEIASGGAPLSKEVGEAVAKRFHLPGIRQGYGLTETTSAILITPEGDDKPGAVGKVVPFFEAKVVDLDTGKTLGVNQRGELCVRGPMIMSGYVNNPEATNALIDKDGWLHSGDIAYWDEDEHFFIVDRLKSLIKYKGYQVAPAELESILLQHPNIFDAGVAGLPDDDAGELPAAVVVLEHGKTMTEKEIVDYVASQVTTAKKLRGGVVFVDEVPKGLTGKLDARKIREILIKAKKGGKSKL
#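 Biochemical qHTS of compounds, final roughly 60 µM downward over six points, against 10 nM purified firefly luciferase using Km concentrations of substrates (10 uM D-luciferin, 10 uM ATP) in Tris acetate pH 7.5 buffer; luminescence output.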
# Starred values were filed as active, the others as inactive; ? = inconclusive; nt = no result given; [ ] = another dose, or the depositor's remark. Calls come from the whole dose curve; as a rule, active = well fitted curve in the direction sought with a large enough effect; inconclusive = small, poorly fitted or top-dose-only effect, or another doubt; inactive = no such curve, though single readings can be large; an effect the other way counts as inactive or inconclusive. Potency is the fitted concentration of half-maximal effect.
SMILES,SMN2 splice enh,ELG1 genotox,Rab9 promoter act,Luc counter,NPC1 promoter act,FLuc modulator
Cc1ccc(C(=O)Nc2ccccc2C(=O)O)cc1NC(=O)COc1c(C)cccc1C,13%,-3%,-5%,0%,-3%,13µM*
O=C(NCC1CCCO1)C(c1cccnc1)N(C(=O)Cc1cccs1)c1ccccc1 (stereo not drawn),-5%,10%,?,-12%,?,11µM*
c1coc(-c2nc3nc4ccccc4nc3n2-c2ccc3c(c2)OCCO3)c1,-20%,-6%,15%,-15%,2%,3.8µM*
Cc1cc(N2CCN(C)CC2)nc2ccc(NC(=O)Nc3ccccc3)cc12,nt,nt,nt,nt,nt,4.8µM*
Cc1sc(-n2c(C)cc(/C=N/n3cnnc3)c2C)c(C#N)c1C,nt,2%,-5%,nt,-6%,?
O=C(NCC(=O)N1CCN(Cc2ccccc2)CC1)c1ccc(Br)o1,nt,3%,0%,nt,-2%,4%
Cc1ccnc(NC(=O)Nc2ccc3c(c2)N(C)C(=O)CS3)c1,11µM*,?,2.8µM*,-2%,3.5µM*,3µM*
CCCC(=O)NCc1nc2ccccc2n1CC(=O)c1ccccc1,nt,-3%,-1%[1.84 µM],nt,0%,0%
Cc1ccc2c(COC(=O)c3n[nH]c4ccccc34)cc(=O)oc2c1,nt,4.6µM*,12%,-7%,?,5.4µM*
Cc1ccc(Nc2nc(CSc3nnc(-c4cccs4)o3)cs2)cc1,-17%,?,19%,1%,21%,6.7µM*
Cc1cc(C(=O)Nc2ccccc2)oc1C,20µM*,?,2.8µM*,13µM*,?,12µM*
CCOC(=O)c1cc(-c2ccc(/C=C3/C(=O)N(c4ccc(C(=O)O)cc4)N=C3C)o2)ccc1Cl,nt,4%,-9%,nt,-12%,?
NC(=O)C1(N2CCCCC2)CCN(c2nc(-c3ccc(Br)cc3)cs2)CC1,-42%,-2%,-2%,-2%,0%,0%
COc1ccc2c(c1)CCc1sc(NC(=O)c3ccco3)nc1-2,10%,?,?,-6%,25%,21µM*
Clc1ccc(-c2csc(N3CCOCC3)n2)cc1,18µM*,?,3.2µM*,5%,?,11µM*
COc1cc(/C=C2\C(=N)N3N=C(S(C)(=O)=O)SC3=NC2=O)ccc1OC(=O)c1cccs1,nt,0%,6%,nt,3%,21µM*
O=C(Nc1ccc2c(c1)ncn2-c1ccccc1)c1ccco1,13µM*,?,?,6%,?,8.5µM*
O=C(CCCN1C(=O)NC2(CCCC2)C1=O)Nc1ccc(Cl)c(S(=O)(=O)N2CCOCC2)c1,nt,-1%,0%,nt,-2%,4%
CC1(C)Oc2ccc3ccc(=O)oc3c2-c2cn[nH]c21,14µM*,?,-4%,1%,-2%,2%
COc1ccccc1C1=NC(c2ccc(C)cc2)N=C1C (stereo not drawn),?,-8%,?,4%,?,15µM*
Clc1ccc(OCCSc2ncccn2)c(Br)c1,13µM*,2.1µM*,0.71µM*,-3%,1.4µM*,2.1µM*
O=C(O)Cc1ccc(NC(=O)C(c2ccccc2)c2ccccc2)cc1,nt,0%,-5%,-1%,-1%,-2%
COc1ccc(CC(=O)NNC(=S)NCC2CC2)cc1OC,nt,-8%,0%,nt,1%,2%
COc1ccc(C2=NN(S(C)(=O)=O)C(c3cn(-c4ccccc4)nc3-c3cccs3)C2)cc1 (stereo not drawn),20%,nt,nt,nt,nt,-15%
CC(C)(C)C(=O)/C=c1\[nH]c(=O)/c(=C\c2ccc(F)cc2)s1,-16%,-21%,-4%,-3%,0%,24µM*
SMILES,SMN2 splice enh,ELG1 genotox,Rab9 promoter act,Luc counter,NPC1 promoter act,FLuc modulator
O=C(CCNC(=O)c1ccccc1Cl)Nc1nc(-c2ccccc2Cl)cs1,3%,14%,1%,1%,8%,17µM*
O=C(Nc1c[nH]c(=O)[nH]c1=O)c1ccc2c(c1)C(=O)N(c1cccc([N+](=O)[O-])c1)C2=O,nt,1%,0%,nt,0%,-1%
COc1ccccc1NC(=O)Nc1nnc(-c2ccco2)s1,1%,4%,3%,-3%,-3%,-1%
Cc1ccn2c(C(=O)N/N=C/c3ccc(Cl)cc3)c(C)nc2c1,nt,4%,-4%,nt,-2%,-4%
CSCCC(NC(=O)COc1ccccc1)C(=O)NC1CCC(C)CC1 (stereo not drawn),nt,1%,-10%,nt,-4%,7%
CC(=O)OCCCN1c2ccccc2Nc2nnc(-c3ccccc3)cc21,14µM*,?,1.6µM*,-7%,1.8µM*,2.4µM*
